The inhibition is the relative decrease from the control value, in per cent.

In all, about 300,000 compounds went through this assay and about 2,500 (0.83%) were called active. The sample holds actives, similar compounds and a random draw of the others, so the mix is not that of the screen. A number with no mark means an inactive call. Rule as the data show it: active = inhibition above about 60%; inconclusive = no clear call, values can overlap the other calls; inactive = below that.

The test in a line: 5' untranslated region of α-synuclein, MLPCN primary screen (AID 1813).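 Also: H4 neuroglioblastoma cells stably carrying SNCA 5'UTR luciferase fusion; 0% = DMSO wells and 100% = positive control.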 The settings on record: alpha-synuclein 5'UTR reporter, inhibitor activity; stronger effect = higher value; tested at 7.5 µM.
Regarding `CN(C)c1ccc(/C=C2\CC3C4CC=C5CC(O)CCC5(C)C4CCC3(C)C2=O)cc1` (stereo not given), the inhibition was 8.56%. The result for `CCCCCCCCCCCCn1ccc(=N)cc1` reads 104% (active); that for `CN1CCN(c2cc(N3CCNCC3)ccc2[N+](=O)[O-])CC1`, 9.3%; that for `Cc1ccc(P(=S)(c2ccc(C)o2)N2CCOCC2)o1`, -9.28%. `Cc1cccc(NC(=O)N2CC3CC(C2)c2cccc(=O)n2C3)c1` (stereo not given): the inhibition is 13.7%. The result for `CC(C)n1c(=O)c(C=Nc2ccc(Br)cc2)c(O)n(Cc2ccco2)c1=O` reads -1.22%; that for `CCN(N=Nc1nonc1OC)c1nonc1OC`, -2.32%. The result for `COc1cccc(-c2nc3ccc(N4CCN(C)CC4)cc3[nH]2)c1` reads 68.9% (active). The result for `Cc1cccc2c(CCN)c[nH]c12` reads 10.6%.

`Cc1c(Oc2cc(NN3CCCCC3)c([N+](=O)[O-])cc2[N+](=O)[O-])cccc1[N+](=O)[O-]`: the inhibition is 15.3%. Regarding `c1cc2c(cc1[C@H]1OC[C@H]3[C@@H]1CO[C@@H]3c1ccc3c(c1)OCO3)OCO2`, the inhibition is 72.8% (active). The result for `Cc1nc2ccc(N3CCN(C)CC3)cc2nc1C` reads -72%. On to `O=C1/C(=C\c2ccc3c(c2)OCO3)N2CCC1CC2`, for which the inhibition is 17.4%. As for `Cc1ccc(Cn2c(C)c3cnn(CC(=O)N4CCC5(CC4)OCCO5)c(=O)c3c2C)cc1`, the inhibition was 12%. As for `c1cc2c(cc1CCNC1CCCCCC1)OCO2`, the inhibition was 2.86%. In the case of `CSc1nc2ccc(C)cc2c(=O)n1-c1cccnc1` it was -1.34%.

Consider `CCOc1ccc(-c2cc(C)[n+](CCN(CC)CC)c(-c3ccc(OCC)cc3)c2)cc1`, for which the inhibition is 95.2% (active).

Turning to `CNP1(NC)=Nc2nn(-c3ccccc3)c(N)c2C(c2ccccc2)=N1`, the inhibition is 9.19%. In the case of `COc1ccc2c(c1O)-c1cccc3c1[C@@H](C2)N(C)CC3` it was -3.62%.

Consider `O=C(OCCN1CCOCC1)C1(c2ccccc2)CCCC1`, for which the inhibition was 1.68%.

Source of the values: PubChem BioAssay AID1813 (Broad Institute, 2009).
